High-throughput results from PubChem BioAssay.
KCNQ2 block = rat KCNQ2 potassium channel inhibitors, primary screen, cell-based, CHO-K1, FluxOR thallium flux, B-score; B-score at 10 µM; AID 2156, 2009; 1.1% of 310,000 active; 20 min; active compounds read low; Potassium voltage-gated channel subfamily KQT member 2 (Rattus norvegicus), O88943;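 active = fluorescence ratio B-score at most minus 3 library SDs, with starting brightness B-score within 2 library SDs, cut at about -5.5 in these data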
KCNQ2 pot = potentiators of rat KCNQ2 potassium channel | Potassium voltage-gated channel subfamily KQT member 2 (Rattus norvegicus), O88943 | CHO-K1 KCNQ2, FluxOR thallium flux fluorescence; active compounds read high | B-score at 10 µM | 0.54% of 310,000 active | AID 2239, 2010;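 active = fluorescence ratio B-score at least 3 SD of library B-scores, with initial fluorescence B-score within 3 of them, cut at about 5.3 in these data; same plate scores as AID 2156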;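 also: B-score of peak minus minimum over baseline fluorescence ratio after K+ and Tl+ stimulus; positive B-score means potentiation of KCNQ2 with more thallium influx and brighter signal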
Kir21 confirm = mouse Kir2.1 channel blockers, retest, confirmation, cell-based, FluxOR thallium flux, duplicate; shares compounds with KCNQ2 pot; Kir2.1-expressing cells, FluxOR thallium flux fluorescence; active compounds read low; Tl flux remaining, % of negative control (active compounds read low), % at 10 µM; 41% of 2,300 active;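 active = Primary-screen hit whose thallium flux fell at least 3 control SD below untreated wells in both duplicates, with normal baseline fluorescence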
Target sequence (P35561 whole entry, looked up): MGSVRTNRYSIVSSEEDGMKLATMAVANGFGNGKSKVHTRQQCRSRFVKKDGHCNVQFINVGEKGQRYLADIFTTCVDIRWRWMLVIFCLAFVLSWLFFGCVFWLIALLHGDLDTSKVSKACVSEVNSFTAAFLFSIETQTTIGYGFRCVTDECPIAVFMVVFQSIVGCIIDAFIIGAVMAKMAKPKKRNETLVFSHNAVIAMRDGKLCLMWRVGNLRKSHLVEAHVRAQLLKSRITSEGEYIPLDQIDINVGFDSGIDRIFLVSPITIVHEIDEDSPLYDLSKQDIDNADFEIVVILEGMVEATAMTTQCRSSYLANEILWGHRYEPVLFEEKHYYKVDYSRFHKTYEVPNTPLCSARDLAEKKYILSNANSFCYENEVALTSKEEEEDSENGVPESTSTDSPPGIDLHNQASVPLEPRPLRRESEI
HEK293 Tl flux = parental HEK293 activity in Kir2.1 inhibitor counter-screen; 19% of 2,300 active; shares compounds with KCNQ2 pot; parental HEK293 cells, FluxOR thallium flux fluorescence; 0% = unstimulated blank wells; FluxOR signal as % of negative control (100 = no effect), % at 10 µM;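 active = dye signal at least 3 control SD above or below untreated wells in both duplicates, raw fluorescence within 3, either direction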;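 also: percent is based on the flux ratio of peak minus minimum fluorescence over baseline F0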
CHO-K1 ctr = nonspecific thallium flux increase in parental CHO-K1, confirmation, counter-screen for KCNQ2 potentiator project, cell-based, FluxOR thallium flux, duplicate | shares compounds with KCNQ2 pot | parental CHO-K1 cells, FluxOR thallium flux fluorescence; zero = vehicle mean+3SD, 100% = vehicle-minus-blank window | activity increase over 3SD of controls, % at 10 µM | 43% of 1,200 active | AID 2282, 2010;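 active = signal rise of at least 3 SD above the untreated control mean, in both duplicate wells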;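 also: counter screen of KCNQ2 potentiator hits so any rise reflects channel-independent effects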
KCNQ1 pot spec = human KCNQ1 channel potentiation off-target, confirmation, selectivity assay for KCNQ2 potentiator project, cell-based, CHO, FluxOR thallium flux. shares compounds with KCNQ2 pot. CHO KCNQ1 stable, FluxOR thallium flux fluorescence; beyond 3SD, as % of vehicle-control signal. activation over 3SD threshold, % at 10 µM. 28% of 1,200 active;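 active = fluorescence ratio rise of at least 3 SD of vehicle wells above their mean, in both replicate wells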
KCNQ2 pot conf = rat KCNQ2 channel potentiators, confirmation, cell-based, CHO, FluxOR thallium flux, duplicate. AID 2287, 2010. 68% of 1,200 active. potentiation, less the hit threshold, % at 10 µM. CHO-KCNQ2 cells, FluxOR thallium flux fluorescence. shares compounds with KCNQ2 pot;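 active = fluorescence ratio rising 3 SD or more over the vehicle control mean in both replicates, plus primary screen hit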;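 also: peak minus minimum thallium fluorescence divided by baseline after K/Tl stimulus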
Kir2-1 sel = mouse Kir2.1 channel activation off-target, confirmation, selectivity assay for KCNQ2 potentiator project, cell-based, HEK293, FluxOR thallium flux; shares compounds with KCNQ2 pot; HEK293 Kir2.1, FluxOR thallium flux fluorescence; activity over 3SD threshold, % at 10 µM; 2% of 1,200 active; AID 2345, 2010;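 active = fluorescence ratio rise of at least 3 SD above the vehicle-control mean, seen in both replicates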
KCNQ2 W236L pot = potentiators of retigabine-insensitive KCNQ2 W236L, mechanism study for KCNQ2 potentiator project, cell-based, rat KCNQ2 W236L, CHO, automated patch clamp; 10% of 940 active; current increase over 3SD of negative controls (%), active compounds read high, % at 25 µM; shares compounds with KCNQ2 pot; AID 2558, 2010; automated patch clamp current;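 active = current increase at least 3 SD of the untreated controls above them in both duplicate recordings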
A number is an active result; i = inactive; nt = no result shown. Shown are actives, neighbours in structure and some others; about 1.6% of the full set was active somewhere.

SMILES | KCNQ2 block | KCNQ2 pot | Kir21 confirm | HEK293 Tl flux | others
Clc1ccc(CN(CC2CCCO2)C(c2cccs2)c2nnnn2C2CCCC2)cc1 (centres undefined) | i | nt | nt | nt
CCCCn1c(-c2csc(CCC)c2)n[nH]c1=S | i | 9.1 | i | 172% | CHO-K1 ctr=i;KCNQ1 pot spec=i;KCNQ2 pot conf=20;Kir2-1 sel=i;KCNQ2 W236L pot=i
CCN1CCN(C(=O)C23CCC(C)(C(=O)C2Br)C3(C)C)CC1 (centres undefined) | i | nt | nt | nt
O=C(CCNC(=O)C1CCN(S(=O)(=O)c2ccccc2)CC1)Nc1cccc(C(F)(F)F)c1 | i | nt | nt | nt
Cc1nn(C)c2nc(-c3cccs3)cc(C(F)(F)F)c12 | i | nt | nt | nt
CCOC(=O)c1[nH]c(C)c(C(=O)C(C)C)c1C | i | nt | nt | nt
CC1=NN(C(=O)c2ccccc2C)C(O)(c2ccc(Cl)cc2)C1 (centres undefined) | i | 11 | i | i | CHO-K1 ctr=22;KCNQ1 pot spec=i;KCNQ2 pot conf=i;Kir2-1 sel=i
O=C1CC(N2CCC(Cc3ccccc3)CC2)C(=O)N1CCc1ccccc1 (centres undefined) | i | 5.7 | i | i | CHO-K1 ctr=i;KCNQ1 pot spec=i;KCNQ2 pot conf=7.5;Kir2-1 sel=i;KCNQ2 W236L pot=i
CC(CC(=O)Nc1nnc(C(C)(C)C)s1)c1ccccc1 (centres undefined) | i | nt | nt | nt
Nc1nc2ccccc2n1CCOc1ccc(Br)cc1 | i | nt | 20% | 130%
Cc1ccc(NC(=O)CC2CCCC2)c(Br)c1 | i | 16.4 | i | i | CHO-K1 ctr=i;KCNQ1 pot spec=i;KCNQ2 pot conf=52.4;Kir2-1 sel=i;KCNQ2 W236L pot=i
COc1ccc(Nc2nc(N3CCN(S(C)(=O)=O)CC3)nc3ccccc23)c(OC)c1 | i | nt | nt | nt
CCCN(CCC)S(=O)(=O)c1ccc(Cl)c(OC)c1 | i | nt | 55% | i
COc1ccc(CCN2CC(C(=O)N(C)CCOc3ccccc3)CCC2=O)cc1 (centres undefined) | i | nt | nt | nt
O=C(CCN1C(=O)C2C3CCC(C3)C2C1=O)Nc1ccc(F)cc1 (centres undefined) | i | i | nt | nt
CCC(O)(CC)C(=O)N(Nc1ccc(C)cc1)c1ccc(C)cc1 | i | 5.58 | i | i | CHO-K1 ctr=i;KCNQ1 pot spec=i;KCNQ2 pot conf=i;Kir2-1 sel=i;KCNQ2 W236L pot=37.1%
CNCC[C@H](Oc1cccc2ccccc12)c1cccs1 | i | nt | i | i
O=C(Nc1ccc(Cl)cc1F)C1CC1c1ccccc1 (centres undefined) | i | 7.21 | i | i | CHO-K1 ctr=i;KCNQ1 pot spec=28.2;KCNQ2 pot conf=18.7;Kir2-1 sel=i;KCNQ2 W236L pot=i
CCOC(=O)Oc1ccc(/C=C2\N=C(C)OC2=O)cc1 | i | nt | nt | nt
Nc1ccc(C(=O)N/N=C2\CCCc3c2[nH]c2ccccc32)cc1 | i | i | nt | nt
COCCn1c(CN2CCN(C(c3ccccc3)c3ccccc3)CC2)nc2c1c(=O)n(C)c(=O)n2C | i | 5.9 | i | i | CHO-K1 ctr=i;KCNQ1 pot spec=i;KCNQ2 pot conf=i;Kir2-1 sel=i
COc1ccc(C(CCN2CCOCC2)c2c(O)cc(OC)cc2OC)cc1 (centres undefined) | i | i | nt | nt
O=C(COC(=O)C12CC3CC(CC(O)(C3)C1)C2)NCCc1ccc(Cl)cc1 | i | nt | nt | nt
COc1ccc(C)cc1Nc1c2c(nc3ccccc13)CCC2 | i | i | i | i
C=CCOc1ccc(C=Nc2ccc(C)c(Cl)c2)c(O)c1 | i | i | nt | nt
SMILES | KCNQ2 block | KCNQ2 pot | Kir21 confirm | HEK293 Tl flux | others
O=C(COC(=O)Cc1c[nH]c2ccccc12)NC1CCCCC1 | i | i | 42% | i
Cc1[nH]c2ccc(C(=O)OC(C)C(=O)NC3(C#N)CCCCC3)cc2c1C (centres undefined) | i | nt | nt | nt
CN(CC(=O)Nc1c(Cl)cccc1Cl)C(=O)c1ccc(-n2cncn2)c([N+](=O)[O-])c1 | i | i | nt | nt
COCCN1C(=S)N[C@@H](c2cccc(F)c2)C(C(=O)OC)=C1C | i | nt | 41% | i
Cc1ccc(S(=O)(=O)/N=C/c2c(O)ccc3ccccc23)cc1 | i | nt | nt | nt
C=CCSC1=N/C(=C/c2ccsc2)C(=O)N1c1ccccc1 | i | nt | nt | nt
COc1ccc(C2c3ccc4ccccc4c3Oc3ncn(CCCN(C)C)c(=N)c32)cc1 (centres undefined) | -6.1 | i | 36% | i
Cc1ccc(CN2CCC(c3nc4ccc(Cl)cc4[nH]3)CC2)cc1 | i | nt | 26.0% | i
CCOc1nc(C)cc(C)c1S(=O)(=O)c1ccc(Cl)cc1 | i | i | 52.5% | i
CCn1c(SCc2ccccc2Cl)nc2nc3c(cc2c1=O)CCCC3 | i | nt | nt | nt
Cc1cc(C)c2nc(C)cc(N/N=C/c3ccc(O)cc3)c2c1 | -8.1 | i | i | i
Cc1cc(C)c(NC(=O)CCCC(=O)O)c(Cl)c1 | i | nt | nt | nt
C/C(=N\Nc1cc(N2CCOCC2)ncn1)c1ccc(O)cc1 | i | i | nt | nt
COc1cc(OC)nc(NC(=S)NC(=O)c2ccccc2)n1 | i | i | nt | nt
COc1ccc(CN(C)CC2CCCN(CCc3ccc(F)cc3)C2)c(OC)c1OC (centres undefined) | i | nt | nt | nt
Cc1cc(SCC(=O)NCC(c2cccs2)N2CCOCC2)c(C)cc1Br (centres undefined) | i | 5.4 | i | i | CHO-K1 ctr=38;KCNQ1 pot spec=i;KCNQ2 pot conf=i;Kir2-1 sel=i;KCNQ2 W236L pot=i
Cc1ccc(S(=O)(=O)N(CC(=O)NC2CCCC2)c2cccc(C)c2)cc1 | i | i | nt | nt
CCOc1cc(/C=C2\COc3ccccc3C2=O)cc(Br)c1OCC(=O)N(C)C | i | nt | nt | nt
CCc1ccc(-c2ccc(SCC(=O)NCC3CCCO3)nn2)cc1 (centres undefined) | i | i | nt | nt
Cc1ccc(S(=O)(=O)NCCSc2nnnn2-c2ccccc2)cc1 | i | i | 67.5% | i
CC(C)OC(=O)/C(C#N)=C/c1c[nH]c2ccccc12 | i | i | nt | nt
CCCCOC(=O)n1c(=S)oc2cc(Cl)ccc21 | i | i | nt | nt
